Most compounds without a hit are left out; they make up all but 12% or so of the library.
WT yeast gro inh: growth inhibition of WT yeast, mitochondrial fusion screen; mitochondrial fusion phenotypic screen, WT strain; inhibition, % at 10 µM; AID 1362; 190,000 compounds, 2.1% hits; in the data active = inhibition above about 58%; tested in S. cerevisiae
INS promoter inh: TRM-6 insulin promoter activity inhibition; TRM-6 cells (human fetal islet line), insulin promoter-eGFP reporter, imaging; reporter expression induced with tamoxifen; inhibition, % at 2 µM; 130,000 compounds, 0.9% hits; AID 1273;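 active = inhibition above the mean plus 3 SD, with well images judged a real hit on visual review, cut at about 60% in these data, passing the limit was not always enough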
Insulin prom up: MIN6 insulin promoter up-regulation; MIN6 insulin promoter-GFP reporter, high-content imaging; stronger effect = higher value; z-score at 5 µM; 190,000 compounds, 0.3% hits; AID 1625;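 active = z-score above 3 at 5 µM with at least 500 cells counted in the well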
L major viab: inhibitors of Leishmania major promastigote growth; inhibition, % at 10 µM; AID 1063; 200,000 compounds, 9% hits; Leishmania major promastigotes, resazurin fluorescence viability; in the data active = inhibition above about 50%;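 also: promastigotes grown with compound for 44 hours at 28 °C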
Cl transport mod: modulates chloride dependent transport by human KCC2; KCC2 cells, thallium flux FluoZin-2 fluorescence; B-score of Tl+ flux slope (higher = more flux/activation; lower = inhibition) at 10 µM; 190,000 compounds, 2.2% hits; AID 1456;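 active = thallium flux slope and its plate-corrected score both differing from the plate sample mean at a set confidence after two filtering rounds, in either direction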;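 also: slope of fluorescence scaled to starting intensity during 10 to 20 s after thallium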
ROMK mod: modulates human ROMK potassium channel activity | P48048 | Tet-inducible ROMK, thallium flux fluorescence; actives lie on both sides | B-score at 10 µM | 130,000 compounds, 2% hits | AID 1918;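 active = signal ratio slope over the read window, or its plate-corrected B-score, at least 3 SD from the plate mean, either direction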;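 also: B-score of the F/F0 ratio slope over 7 to 12 s after thallium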
Target sequence (P48048 whole entry, looked up): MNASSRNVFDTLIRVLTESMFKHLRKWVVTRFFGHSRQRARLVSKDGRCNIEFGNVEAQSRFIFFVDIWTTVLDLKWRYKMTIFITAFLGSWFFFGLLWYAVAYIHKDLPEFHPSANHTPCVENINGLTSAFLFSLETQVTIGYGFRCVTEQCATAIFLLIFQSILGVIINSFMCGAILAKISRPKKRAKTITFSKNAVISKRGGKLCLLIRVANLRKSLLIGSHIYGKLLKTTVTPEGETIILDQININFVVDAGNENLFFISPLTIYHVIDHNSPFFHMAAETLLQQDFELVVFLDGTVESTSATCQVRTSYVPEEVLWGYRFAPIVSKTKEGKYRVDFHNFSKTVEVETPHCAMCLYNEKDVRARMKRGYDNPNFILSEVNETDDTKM
* marks the source's active call; other numbers are inactive results; x = no result shown.

SMILES	WT yeast gro inh	INS promoter inh	Insulin prom up	L major viab	Cl transport mod	ROMK mod
Cc1ccc(Nc2ncc(C(=O)NCCCN3CCN(C)CC3)c3ccccc23)cc1Cl	-11	x	0.44	84*	0.047	-1
CCNC(=O)/C(C#N)=C/c1c(N(Cc2ccccc2)Cc2ccccc2)nc2ccccn2c1=O	24	-40	-0.31	56*	-1.6	x
COc1ccc(Cn2c(-c3ccc(Br)cc3)c[n+]3ccccc23)cc1	63*	x	-2.2	99*	0.013	x
COc1cc(/C=C2\C(=O)N(CCC#N)N=C2C)ccc1OCC(=O)Nc1ccccc1	-7	3	-0.83	60*	-0.01	0.15
COc1ccc(OCC(=O)Nc2ccc(S(=O)(=O)Nc3nc(C)cc(C)n3)cc2)cc1	10	x	-0.01	-3	-0.0098	0.77
O=c1c2ccccc2nnn1CSc1nnc(-c2cccc(S(=O)(=O)N3CCCCC3)c2)o1	14	-50	0.23	71*	-0.57	-1.6
COC(=O)NNC(=O)COc1ccc2ccccc2c1Br	23	37	-1.6	-2	-2.5	-0.36
COc1ccc(C2CC(c3ccccc3)=NN2C(=O)COC(=O)c2cnc(Cl)c(Cl)c2)cc1 (stereo not drawn)	-5	48	-0.07	97*	0.58	x
O=C(NC1CCCC1)c1ccc([N+](=O)[O-])s1	1	-18	x	98*	0.002	-0.51
COc1cccc(CC2(CO)CCCN(Cc3ccc(C)s3)C2)c1 (stereo not drawn)	8	x	-0.31	67*	-0.26	-0.15
O=C(Nc1cccc(Cl)c1)/C(=C\c1cccnc1)NC(=O)c1ccco1	-5	67*	0.02	-3	1.4	0.54
CNC(=S)NC1CC2CCCC(C1)N2Cc1ccc(C)cc1 (stereo not drawn)	-22	x	0.55	91*	-0.081	0.69
Cc1ccc2nc(NC(=O)CCCC(=O)O)sc2c1	-2	x	0.73	-4	-0.042	-0.92
Clc1ccc(-n2cccc2/C=N/n2cnnc2)cc1	2	-6	-0.06	2	0.62	0.39
O=C(COC(=O)C1(c2ccc(Cl)cc2)CCCC1)Nc1ncc(C(F)(F)F)cc1Cl	68*	x	-0.05	-8	-0.74	x
CCCCC(=O)NC(c1ccc([N+](=O)[O-])cc1)c1c(O)ccc2ccccc12 (stereo not drawn)	82*	-5	-0.83	100*	-0.5	-0.4
Cc1cccnc1NCc1ccc(O)c2ncccc12	-16	46	-0.52	58*	-0.66	x
Cc1cccc(N2CCN(C(=O)c3cc(C)oc3C)CC2C)c1 (stereo not drawn)	12	26	0.58	56*	0.28	x
CC(CSc1nnnn1-c1ccccc1)Cn1c(N2CCN(C)CC2)nc2c1c(=O)[nH]c(=O)n2C (stereo not drawn)	3	22	-0.61	19	-0.58	0.029
Cc1ccc(C(=O)C2=C(O)C(=O)N(c3ncccn3)C2c2ccc(Cl)cc2)o1 (stereo not drawn)	0	80*	x	-8	-1	0.036
COc1ccc(-n2nnnc2-c2ccccc2)cc1	-24	-45	-2.4	-2	0.76	0.78
O=C(CSc1ccc2ccccc2c1)NCCc1ccc(O)c(O)c1	-4	x	-3.3	12	-1	-1.7
Cc1cc(C)c2cc(C(=O)N3CCc4ccccc4C3)[nH]c2c1	x	x	-0.48	x	0.24	0.39
C#CCN1C(=O)S/C(=C/C=C/c2ccc(N(C)C)cc2)C1=O	19	-270	-0.43	88*	0.66	0.49
COc1cc2c(cc1NC(=O)Nc1ccccc1)oc1ccccc12	69*	7	-0.33	4	0.55	x
SMILES	WT yeast gro inh	INS promoter inh	Insulin prom up	L major viab	Cl transport mod	ROMK mod
CC(C)(C)c1ccc(CN(Cc2ccccc2)C(c2ccccn2)c2nnnn2C(C)(C)C)cc1 (stereo not drawn)	22	-18	-3.4	77*	1.1	-1
CC1CN(CCCCN2C(=O)c3ccccc3C2=O)CC(C)O1 (stereo not drawn)	-7	17	-0.58	-8	0.26	0.082
O=[N+]([O-])c1ccc(/C=C/c2ccc3cccc([N+](=O)[O-])c3n2)cc1	-6	-11	0.83	51*	-0.44	0.21
CCOc1ccccc1N1CCN(C(=O)c2cc3c(s2)CCC3)CC1	29	x	-1.7	68*	x	-1.6
O=C(CNS(=O)(=O)c1ccc(Br)s1)NCC1COc2ccccc2O1 (stereo not drawn)	48	x	-0.99	59*	-0.84	x
CCc1cccc(CC)c1NC(=S)N1CCn2cccc2C1c1ccncc1 (stereo not drawn)	-26	-71	-0.31	32	0.017	-0.072
OCCNc1nc(-c2ccccc2)c2cc(Cl)ccc2n1	6	-4	x	2	0.64	1.2
COc1ccc(C(C)=O)cc1CSc1nnc(Nc2c(C)cccc2C)s1	25	-17	-0.74	13	-0.14	0.75
Cc1cccc(NC(=O)COC(=O)c2ccc([N+](=O)[O-])o2)c1C	-1	-64	0.55	-1	0.36	0.058
CCCN1C(=O)c2cc(C(=O)NC3CCCC3)ccc2C1O (stereo not drawn)	-2	x	0.38	-5	1.3	x
Cc1cccc(NC(=S)NCC(C)CSc2ccc(Cl)cc2)c1 (stereo not drawn)	82*	-10	x	86*	-2.3	0.73
Cn1c(CN2CCCCC2)nc2cc(NS(=O)(=O)c3ccc(F)cc3)ccc21	9	x	0.35	25	1.7	0.053
CCN(Cc1ccccc1)C(=O)c1nn(-c2ccc(OC)cc2)c(=O)c2c1c1ccccc1n2C	11	-20	-0.83	50*	-2.2	-0.65
Cc1ccnc2c(N3C(=O)C4C5c6ccccc6C(c6ccccc65)C4C3=O)cccc12 (stereo not drawn)	-16	x	1.6	58*	x	0.0065
CN1C(=O)/C(=C/C=C2\SCCN2C)N(C)C1=S	-6	89*	-0.38	8	1.1	-0.79
S=c1[nH]nc(-c2ccc3ncccc3c2)n1-c1ccc2c(c1)OCCO2	3	-89	-0.4	91*	0.56	0.27
CSc1ccc(/C=C(/NC(=O)c2ccc(C)cc2)C(=O)Nc2cccc(C)c2)cc1	8	27	-0.27	63*	-1.4	0.45
CC(C)(C)c1ccccc1NC(=S)NC1CCCCC1	66*	-25	-1	19	0.54	0.15
COCCn1cnc2c1c(=O)n(CC(=O)Nc1cc(C)on1)c(=O)n2Cc1ccccc1	-7	24	1.7	0	0.079	x
Cc1cccn2cc(COc3ccc(-c4ccccc4)cc3)nc12	80*	45	x	7	-0.72	-0.16
O=C(Nc1ccc2c(c1)CCC2)c1cc(S(=O)(=O)Nc2ccc(F)cc2)c(Cl)cc1Cl	48	-18	-0.86	60*	-2.4	0.39
COc1ccc(NC2c3ccccc3C(=O)N2Cc2ccc3c(c2)OCO3)cc1 (stereo not drawn)	x	x	0.33	x	-0.52	x
COc1ccccc1CC(=O)N1CCCC1	-3	40	-0.2	-7	-0.37	x
COCC(C)n1c(SCC(=O)NCCC2=CCCCC2)nc2ccccc2c1=O (stereo not drawn)	3	x	-1.2	92*	0.53	-1.4
Nc1nc(-c2ccccc2)c(N=Nc2cccc3ccccc23)s1	89*	x	x	10	0.081	x

Screening results from PubChem BioAssay.
